# Measured values from PubChem BioAssay AID1508609 (The Scripps Research Institute Molecular Screening Center, 2020).
# The whole screen tested about 6,700 compounds, of which fewer than 10 were called active. These entries were drawn from the full list. Values without a mark were called inactive.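 How the source made its calls: active means mean percent activation across replicates above the confirmation screen cutoff of 4.91%; inactive means the rest.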
# Molecular target: G-protein coupled receptor 151 (Homo sapiens) (UniProt Q8TDV0)
# Test: GPR151 agonism via beta-arrestin recruitment – cell-based, PathHunter beta-arrestin, luminescence, confirmation (AID 1508609)
# Settings: GPR151 PathHunter beta-arrestin cells, 90 min, at 11.2 µM, hits give high values, % of EA-reagent control over plate median
# Sequence of G-protein coupled receptor 151 (Homo sapiens) (Q8TDV0 whole entry, looked up): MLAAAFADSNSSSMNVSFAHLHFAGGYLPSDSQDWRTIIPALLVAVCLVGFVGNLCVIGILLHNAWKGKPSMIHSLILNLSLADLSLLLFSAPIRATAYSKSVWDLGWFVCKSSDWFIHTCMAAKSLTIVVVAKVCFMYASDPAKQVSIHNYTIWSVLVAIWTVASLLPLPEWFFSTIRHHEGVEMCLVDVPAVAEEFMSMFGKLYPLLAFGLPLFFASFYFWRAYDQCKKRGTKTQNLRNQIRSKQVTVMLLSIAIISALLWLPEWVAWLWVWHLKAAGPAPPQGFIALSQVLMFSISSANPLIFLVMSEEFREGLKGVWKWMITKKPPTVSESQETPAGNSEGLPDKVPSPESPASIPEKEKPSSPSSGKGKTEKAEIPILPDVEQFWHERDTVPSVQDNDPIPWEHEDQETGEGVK
row,Structure (SMILES),activation [%]
1,COc1ccc(CCNc2cc(C)nc(Nc3cccc(N(C)C)c3)n2)cc1,0.06
2,O=C(Nc1ccc(NC(=O)c2cccc3c(Br)cccc23)cc1)c1ccco1,1.13
3,COC(=O)[C@@H]1CC(O)CN1C(=O)C12CC3CC(CC(C3)C1)C2 (some centres undefined),0.35
4,CC1=C(C(=O)Nc2cccc(F)c2)C(c2ccccn2)C2=C(CCCC2=O)N1 (centres undefined),0.25
5,NC(=S)N/N=C/c1ccc([N+](=O)[O-])cc1,-0.11
6,CC(C)C(=O)NC(=S)Nc1ccccc1F,0.14
7,COc1ccc(C2(NC(=O)CCn3cnc4sc(C)c(C)c4c3=O)CCCCC2)cc1,0.69
8,CCC1=C(C)c2cc3nc(C(=O)OCc4ccccc4)c(C)c-3c(C)n2C1C (centres undefined),-0.16
9,CCN(CC)C(=O)C1CCCN(c2cc(N)nc(N)n2)C1 (centres undefined),-0.11
10,CCC1C(=O)NCCN1Cc1ccc2c(c1)CN(Cc1c[nH]c3ccccc13)CCO2 (centres undefined),1.68
11,CN1C(=O)c2ccc(N3C(=O)c4cccc([N+](=O)[O-])c4C3=O)cc2C1=O,-0.57
12,Cc1ccc[n+](-c2ncnc(N)c2[N+](=O)[O-])c1,-0.67
13,COc1cccc(-c2ocnc2C(=O)Nc2ccc3nc(-c4cccnc4)oc3c2)c1,0.94
14,O=C(c1cc([N+](=O)[O-])ccc1NC1CCCCC1)N1CCOCC1,-1.3
15,C=CCN1C(=O)CC(C(=O)OC)C12CCN(C1CCN(C(=O)OCC)CC1)CC2 (centres undefined),-0.6
16,Cc1cccc(-n2nc3c(c2NC(=O)CCC2CCCCC2)CS(=O)(=O)C3)c1C,0.42
17,COc1ccc(C2C(C#N)=C(N)Oc3c2c(C)nn3-c2ccccc2)cc1 (centres undefined),0.69
18,CC(=O)c1ccc(NC(=O)c2ccc(CN(c3ccc(C)c(C)c3)S(C)(=O)=O)cc2)cc1,-0.1
19,CC1CCCC(NCc2c(C(=O)O)n(Cc3ccc(Cl)cc3)c3ccccc23)C1C (centres undefined),0.3
20,Cc1cccc(C)c1-n1c(=S)sc2c(=O)n(-c3cccc(Cl)c3)c(SCC#N)nc21,2.02
21,CCCCc1ccc(N=Cc2nc(-c3cccc4ccccc34)oc2O)cc1,-1.01

row,Structure (SMILES),activation [%]
1,Cc1ccc(N2C(=O)CC(N3CCN(Cc4ccc(Cl)cc4)CC3)C2=O)cc1Cl (centres undefined),0.04
2,Oc1ccc(Cn2cc[nH]c2=S)cc1,-0.7
3,CC(C)NC(=O)/C=C/c1ccccc1Cl,-0.37
4,COc1ccc(C(=O)CSc2nc3sc4c(c3c(=O)n2-c2ccc(Cl)cn2)CCCC4)c(F)c1,-0.67
5,NC(=O)C1CCN(C(=O)c2ccc(-c3ccccc3)cc2)CC1,-1.12
6,COCCNC(=S)N1CCN(c2ccccc2OC)CC1,0.65
7,Cc1ccc(-c2nnc(N3CCOCC3)c3ccccc23)cc1S(=O)(=O)N1CCN(C)CC1,-0.46
8,CC(C)n1c(=O)[nH]c2c(C(N)=O)nc(-c3ccc(-c4ccccc4)cc3)nc21,-0.04
9,COc1ccc(OC)c(/C=N/n2nnnc2N)c1,-0.17
10,O=C(NCc1ccsc1)c1ccc(-n2cccc2)cc1,0.53
11,C=CCc1ccccc1OCCN1CCNCC1,-0.14
12,Cc1ccc(S(=O)(=O)NCC(c2cccnc2)N2CCN(c3ccc(F)cc3)CC2)cc1 (centres undefined),-0.45
13,CC(=O)NC(CC(=O)O)c1ccc(F)cc1 (centres undefined),0.27
14,CC(=O)c1c(C)[nH]c(C(=O)N2CCN(c3ccc(Cl)cc3)CC2)c1C,-0.42
15,CC(=O)Oc1cccc(N2C(=O)C3C4c5ccccc5C(C)(c5ccccc54)C3C2=O)c1 (centres undefined),-0.54
16,O=C(CC1C(=O)NCCN1Cc1ccc2ccccc2c1)NCCCn1cccn1 (centres undefined),0.42
17,CC(=O)Oc1cc2c(C(=O)NCCN3CCOCC3)c(C)oc2c2ccccc12,-0.37
18,CCOc1ccc(NC(=O)COc2cccc(C)c2C)cc1,0.66
19,Cc1cc2c(cc1S(=O)(=O)CCC(=O)Nc1ccccc1Cl)OCC(=O)N2,0.39
20,O=C(CC12CC3CC(CC(C3)C1)C2)Nc1ccc2oc(=O)ccc2c1,-0.22
21,CCOc1cc(C2C3=C(CCCC3=O)NC3=C2C(=O)CCC3)cc(Br)c1OCC,0.37

row,Structure (SMILES),activation [%]
1,COc1ccc([N+](=O)[O-])cc1NC(=O)C1CC(Cl)=CCC1C(=O)O (centres undefined),0.92
2,Brc1cnc(NC2CCCCC2)nc1,1.03
3,COc1cc(-c2coc3cc(O[C@@H]4O[C@H](CO)[C@@H](O)[C@H](O)[C@H]4O)c(OC)c(O)c3c2=O)cc(O)c1OC,-0.2
4,COc1ccc(OC)c(S(=O)(=O)Oc2ccc(Cl)c3cccnc23)c1,0.21
5,O=C(NCCO)c1cnc(NC2CCN(Cc3ccccc3)CC2)s1,0.92
6,COc1ccc(C=O)cc1OCc1ccc(F)cc1,-0.07
7,C=C(C)CSc1nc2sc3c(c2c(=O)n1-c1ccc(OC)cc1)CC(C)(C)OC3,0.13
8,COC(=O)C1=CN(Cc2ccc(Cl)cc2)C=C(C(=O)OC)C1c1cc(OC)c(O)c(OC)c1,0.02
9,Nc1nc(NC(=O)/C=C/c2ccc(F)cc2)nn1-c1ccccc1,0.79
10,COCCNc1nc2nonc2nc1N(C)Cc1ccncc1C,1.1
11,CC(C)N1CCc2c(sc(NC(=O)Cc3ccccc3)c2C#N)C1,0.16
12,CC(C)c1ccc(CN[C@H]2C[C@H]3C(=O)N[C@@H](COCc4ccccc4)C(=O)N3C2)cc1,0.67
13,CC(C)n1c(Nc2ccc3ncccc3c2)nc2c(NC3CC3)ncnc21,-0.12
14,Cc1ccc(/C=C2/C(=O)NC(=O)N(c3ccccc3)C2=O)cc1[N+](=O)[O-],0
15,CN(C)c1cccc(Nc2cc(C(=O)Nc3ccc(N4CCOCC4)cc3)ccn2)c1,-1.31
16,O=C(Nc1ccc(N2CCCC2=O)cc1)c1cncc(Br)c1,0.8
17,COc1cc(Nc2ccnc(Nc3ccc(N4CCOCC4)cc3)n2)cc(OC)c1OC,3.41
18,COc1ccc(COC(=O)NNC(=O)c2cccc(Cl)c2)cc1,-0.17
19,CCOC(=O)C(C(=O)c1ccccc1)C1(O)C(=O)c2ccccc2C1=O (centres undefined),-0.37
20,CCC(CC)C(=O)N1CCN(Cc2nc3sc(C)c(C)c3c(=O)[nH]2)CC1,0.36
21,CCC(=O)Nc1cc(C(=O)O)ccc1C,0.34

row,Structure (SMILES),activation [%]
1,CCOC(=O)c1[nH]c2ccc(OC)cc2c1NC(=O)CN(C)C,0.64
2,COc1ccc(C2=NN(C(=O)c3cc(OC)c(OC)c(OC)c3)C(c3ccc(Cl)cc3)C2)cc1OC (centres undefined),0.2
3,Cc1ccc(N2C(=O)CC(NCCN3CCOCC3)C2=O)cc1 (centres undefined),0.27
4,c1cncc(Nc2nc(NC3CC3)c3ncn(C4CCCCC4)c3n2)c1,-0.06
5,CCCCOC(=O)C1=C(C)NC2=C(C(=O)CCC2)C1c1cccc([N+](=O)[O-])c1 (centres undefined),-0.99
6,CC(=O)Nc1ccc(NC(=O)c2ccc3nc(Br)sc3c2)cc1,-0.12
7,O=C(COc1ccc([N+](=O)[O-])cc1)Nc1ccc2oc(-c3cccc(F)c3)nc2c1,0.23
8,COCC(=O)Nc1c(I)c(C(=O)NCC(O)CO)c(I)c(C(=O)N(C)CC(O)CO)c1I (centres undefined),-0.27
9,CCN(CC)C(=O)C1CCCN(c2ncc(C)c(NCc3cccc(C(F)(F)F)c3)n2)C1 (centres undefined),1.13
10,COc1ccc2nc(/C(C#N)=C\c3cc4c(cc3OC)OCO4)[nH]c2c1,0.91
11,Cc1cc(Nc2ccc(F)cc2)n2cnnc2n1,1.15
12,CN(Cc1ccccc1)C(=O)c1nc2ccc(-c3cn[nH]c3)cc2s1,0.57
13,O=C(/C=C/c1ccccc1)c1ccccc1O,-0.11
14,COC(=O)Cn1ncc2c3ccccc3n(Cc3cccc(Cl)c3)c2c1=O,0.15
15,COc1ccc(CCNC(=S)NCc2cc(C)n(C)n2)cc1OC,-0.26
16,O=C1/C(=C\c2ccccc2)C(N2CCOCC2)=NN1c1ccc([N+](=O)[O-])cc1,0.23
17,CC12CCC(C(=O)NC3CCCCC3)(OC1=O)C2(C)C (centres undefined),0.51
18,CN(Cc1nc(-c2ccc3c(c2)OCO3)no1)C1CCCc2ccccc21 (centres undefined),0.68
19,COc1ccc(-c2noc(-c3ccccc3Cl)n2)cc1,-0.15
20,Cc1ccc2c(c1)N(CC(=O)N1CCC(C)CC1)C(=O)c1cccnc1O2,0.11
21,CC(/C=N\NC(=O)CSc1nc(C)cc(C)n1)=C\c1ccccc1,-1.7
